PubChem BioAssay AID1259318 (Sanford-Burnham Center for Chemical Genomics, 2017)
The campaign covered roughly 370,000 compounds. About 3,000 (0.81%) were called active.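 How the source made its calls: active means activity above about 14% (limit read from the data; passing the limit was not always enough); inactive means the rest.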 Many of the other results were omitted from the sample, so actives are more common in it than they were.

These compounds were tested against Nuclear receptor subfamily 1 group D member 1 (Homo sapiens) (UniProt P20393) (assay: modulators of Rev-erb alpha DNA binding, primary screen, biochemical, FITC-DNA, fluorescence polarization, uHTS (AID 1259318;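 further: 0% = DMSO wells with 35 nM protein and 100% = DMSO wells with 750 nM protein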)). Details: Rev-erbα–FITC-DNA binding, 90 min, at 10 µM, stronger effect = higher value.
Nuclear receptor subfamily 1 group D member 1 (Homo sapiens), sequence (P20393 whole entry, looked up): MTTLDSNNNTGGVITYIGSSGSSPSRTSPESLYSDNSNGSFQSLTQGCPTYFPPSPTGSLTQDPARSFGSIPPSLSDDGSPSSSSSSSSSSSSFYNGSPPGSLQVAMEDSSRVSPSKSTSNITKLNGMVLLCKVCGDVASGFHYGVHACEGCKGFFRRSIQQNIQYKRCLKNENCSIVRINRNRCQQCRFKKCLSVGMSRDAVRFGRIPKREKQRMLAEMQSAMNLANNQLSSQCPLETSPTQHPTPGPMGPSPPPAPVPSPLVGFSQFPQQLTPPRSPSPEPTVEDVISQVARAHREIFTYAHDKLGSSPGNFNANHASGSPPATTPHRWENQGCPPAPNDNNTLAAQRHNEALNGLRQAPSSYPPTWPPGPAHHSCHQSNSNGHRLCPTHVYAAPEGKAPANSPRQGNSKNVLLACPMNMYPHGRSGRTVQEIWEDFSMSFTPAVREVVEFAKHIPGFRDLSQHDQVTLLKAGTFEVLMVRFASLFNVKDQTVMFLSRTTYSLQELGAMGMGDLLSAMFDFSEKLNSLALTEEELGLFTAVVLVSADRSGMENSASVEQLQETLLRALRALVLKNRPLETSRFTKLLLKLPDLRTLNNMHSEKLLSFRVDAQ

`COc1ccc(CCNC(=O)CSc2nc(C)nc3c2oc2ccccc23)cc1OC` was tested. Which activity did it give?
Its activity is -3.78% (inactive).

How did the activity turn out when `N#Cc1c(N)nc2c3c(sc(=N)c2c1N)NC(=O)CC3c1ccccc1Cl` (centres undefined) was run?
The activity was 31.7% (active).

Which activity does the source give for `COc1ccc(N(CC(=O)NCc2ccc(F)cc2)C(=O)CCC(=O)Nc2nccs2)cc1` here?
The activity was -2.56% (inactive).

Which activity does the source give for `CCc1c(-c2ccc(F)cc2)ncn1Cc1cccc(-c2ccccc2)c1` here?
The activity was -5.19% (inactive).

With `Cc1ccc(S(=O)(=O)c2c[nH]c3ccc(C)cc3c2=O)cc1` as the compound, how does the activity read?
Its activity is 4.77% (inactive).

`CCOc1ncccc1C(=O)N(CC)CC(=O)Nc1ccc(NC(C)=O)cc1` was tested. Which activity did it give?
The activity was -1.37% (inactive).

Which activity does the source give for `N#Cc1ccc(-c2ccc(Cl)cc2)nc1Oc1ccc(F)cc1` here?
The activity was 6.3% (inactive).

How did the activity turn out when `COc1ccc(-c2nnc3n2CCCCC3)cc1` was run?
The activity was -6.25% (inactive).

With `Cc1cc(Br)cn2c(Cc3ccccc3C(F)(F)F)c(C3CCCCC3)nc12` as the compound, how does the activity read?
The activity was -1.46% (inactive).

How did the activity turn out when `CCOc1cc(-c2noc(CCC(=O)N3CCOCC3)n2)ccc1OC` was run?
The activity was -5.84% (inactive).

`CS(=O)(=O)Nc1cccc(C2=NN(C(=O)c3cccc(F)c3)C(c3cccs3)C2)c1` (centres undefined) was tested. Which activity did it give?
Its activity is 1.7% (inactive).

With `CC(=O)c1c(N)n(C)c(=O)n(C)c1=O` as the compound, how does the activity read?
Its activity is 5.4% (inactive).

With `Cc1ccc(-n2c(SCC(=O)NCCC3=CCCCC3)nc3n[nH]c(C)c3c2=N)cc1Cl` as the compound, how does the activity read?
Its activity is 34.3% (active).

For `CCOC(=O)c1ccc(NC(=O)c2c(NCc3ccccc3)[nH]c(=O)[nH]c2=O)cc1`, which activity is on record?
The activity was 19.9% (active).

Which activity does the source give for `CCCC1O[C@@H]2CC3C4CCC5=CC(=O)C=CC5(C)C4[C@@H](O)CC3(C)[C@]2(C(=O)CO)O1` (some centres undefined) here?
Its activity is 3.39% (inactive).

`CC(C)(C)c1ccc(S(=O)(=O)N2CCN(C(=O)c3ccc4c(c3)C(=O)N(Cc3ccncc3)C4=O)CC2)cc1` was tested. Which activity did it give?
Its activity is -6.31% (inactive).

Which activity does the source give for `CC(=O)c1cc(C#N)c(SCC(=O)Nc2nccs2)nc1C` here?
Its activity is 30.9% (active).

`Cc1ccc(NS(=O)(=O)c2cc3c(cc2C)NC(=O)CO3)cc1` was tested. Which activity did it give?
The activity was 10.7% (inactive).

For `Cn1sc(=O)c2cc(S(=O)(=O)NC3CC3)ccc21`, which activity is on record?
The activity was -1.88% (inactive).

How did the activity turn out when `CCc1ccc(S(=O)(=O)Nc2ccc(C)c(NS(C)(=O)=O)c2)cc1` was run?
Its activity is -7.94% (inactive).

Which activity does the source give for `O=C(CCc1ccc(S(=O)(=O)N2CCOCC2)cc1)Nc1ccc2ccccc2c1` here?
Its activity is -2.19% (inactive).

With `COc1ccc(CN(C(=O)CSc2nnc(-c3ccc(OC)c(OC)c3)o2)c2ccc(F)cc2)cc1` as the compound, how does the activity read?
The activity was 4.8% (inactive).

For `CC(=O)Nc1ccc(S(=O)(=O)N2CCN(S(=O)(=O)c3cccs3)CC2)cc1`, which activity is on record?
Its activity is -1.45% (inactive).

`CCC(=O)Nc1ccc2c(c1)C(=O)N(C)[C@@H]1CC[C@@H](CC(=O)NCCc3ccccc3)O[C@H]1CO2` was tested. Which activity did it give?
The activity was 15.2% (inactive).

With `c1ccc(-c2cc(-c3nnc4sc(-c5ccccn5)nn34)[nH]n2)cc1` as the compound, how does the activity read?
The activity was 22.2% (active).

With `CCOC(=O)c1c(NC(C)=O)sc2c(O)c(Br)ccc12` as the compound, how does the activity read?
Its activity is -1.09% (inactive).

How did the activity turn out when `O=C(O)CCCCC(=O)O` was run?
Its activity is -0.86% (inactive).

For `c1ccc2c(c1)nnn2-c1ccncc1`, which activity is on record?
Its activity is 1.17% (inactive).

With `CC(C)CCn1c(CN(C)Cc2ccccc2)nc2c1c(=O)n(C)c(=O)n2C` as the compound, how does the activity read?
Its activity is 3.74% (inactive).

Which activity does the source give for `CCOC(=O)c1cc(-c2nnc(-c3cc(OC)c(OC)c(OC)c3)o2)c(C)nc1C` here?
The activity was 9.45% (inactive).

`CO/N=C(/C(=O)N[C@@H]1C(=O)N2C(C(=O)O)=C(CSc3nc(=O)c(O)nn3C)CS[C@H]12)c1csc(N)n1` was tested. Which activity did it give?
Its activity is -8.75% (inactive).

For `CON(C)S(=O)(=O)c1ccc2c(c1)NC(=O)C1CCCN21` (centres undefined), which activity is on record?
Its activity is -3.22% (inactive).

For `O=C(CCn1c(SCC(=O)c2ccccc2)nc2ccccc2c1=O)NCc1ccc(F)cc1`, which activity is on record?
Its activity is 26.1% (active).

`O=C(O)CCC(=O)O` was tested. Which activity did it give?
Its activity is -4.29% (inactive).

`CN(C)S(=O)(=O)c1ccc(N2CCCC2)c(C(=O)Nc2cccc(F)c2)c1` was tested. Which activity did it give?
Its activity is 6.34% (inactive).

How did the activity turn out when `CC1(C)OC[C@@H](COC(=O)CCc2ccc(OC[C@@H](O)CNCCNC(=O)N3CCOCC3)cc2)O1` was run?
Its activity is 0.02% (inactive).

With `Cc1ccc(CS(=O)(=O)CCC(=O)NCc2ccc(F)cc2)cc1` as the compound, how does the activity read?
Its activity is -2.15% (inactive).

How did the activity turn out when `COc1ccc(Cl)cc1-c1cc(C(=O)Nc2cc(OC)c(OC)c(OC)c2)[nH]n1` was run?
Its activity is 0.68% (inactive).

Which activity does the source give for `CCC[C@H]1C(=O)CC[C@@]23CCCN2C(=O)CCC[C@@H]13` here?
Its activity is -1.54% (inactive).

For `COc1ccc(Cl)cc1NC(=O)C1CC(=O)N(c2ccc(F)cc2)C1` (centres undefined), which activity is on record?
The activity was -2.88% (inactive).

For `CCN(CC)S(=O)(=O)c1ccc(OC(C)C)c(N)c1`, which activity is on record?
Its activity is -2.29% (inactive).

How did the activity turn out when `C=CCn1c(=NC(=O)c2cccs2)sc2cc(NC(C)=O)ccc21` was run?
Its activity is 31.9% (active).

With `CCOC(=O)C1=C(c2ccccc2)O/C(=C(/C(=O)OC)C(F)(F)F)S1` as the compound, how does the activity read?
The activity was 23.2% (active).

`CCOc1cccc(C(=O)Nc2cnn(Cc3ccccc3)c2)c1` was tested. Which activity did it give?
The activity was -1.52% (inactive).

With `CCC(=O)c1c(CC)c2n3c1=CC[C@H]3CC(Br)C=2` (some centres undefined) as the compound, how does the activity read?
Its activity is 2.99% (inactive).

For `Cc1ccn2c(=O)nc(SCC(=O)NCc3ccc(F)cc3)nc2c1`, which activity is on record?
Its activity is 10.3% (inactive).

Which activity does the source give for `O=S(=O)(c1cccs1)N1CCCc2nc(-c3ccc(Br)cc3)ccc21` here?
Its activity is 1.38% (inactive).

For `O=C(NCc1ccc(Cl)cc1)c1cc(=O)nc2sc(-c3ccccc3)nn12`, which activity is on record?
Its activity is 7.32% (inactive).

With `CC(=O)c1c(C)n([O-])c2ccccc2[n+]1=O` as the compound, how does the activity read?
Its activity is 4.5% (inactive).

For `O=C(CS(=O)(=O)c1cn(Cc2cccc(F)c2)c2ccccc12)N1CCCCC1`, which activity is on record?
Its activity is -9.9% (inactive).

How did the activity turn out when `Cc1cc(=O)oc2c(C(=O)c3ccccc3)c(OCC(N)=O)ccc12` was run?
Its activity is 1.4% (inactive).

How did the activity turn out when `O=C1CN(C(=O)COc2c(Cl)cccc2Cl)c2ccccc2N1` was run?
Its activity is -1.39% (inactive).

Which activity does the source give for `CCOc1ccc(NC(=O)CSc2nncn2C)cc1` here?
Its activity is 3.05% (inactive).

`CC(=O)Nc1sc2c(c1C(c1cccc(F)c1)N1CCN(CCO)CC1)CCCC2` (centres undefined) was tested. Which activity did it give?
The activity was -4.11% (inactive).
